# Laboratory results: the supplement of paper PMC6555819
# Tests used:
# Test in all cases: PBM binding z-score (relative to random genomic background probes); higher = stronger binding; sequences stand for … in GC…GCGATTGACAGCGTAGAATGAAGG
# [1] = system: RARb homodimer (NR concentration 270 nM)
# Outline: (§1)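 Regression normalization was applied to scanned fluorescence from custom Agilent 4×180K protein-binding microarrays. Before scanning, arrays were incubated 1 h with ligand-free nuclear receptor dimers, and binding was detected with antibodies against each partner (one per run). Binding z-scores use the random background probes as reference.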
# [2] = system: RARg:RXRa (NR concentration 270 nM, RXRa partner concentration 90 nM)
# Outline: as §1
# [3] = system: RARg homodimer (NR concentration 270 nM)
# Outline: as §1
# [4] = system: RXRa DBDmut IVT, anti-RXR (DBD mutation: RXRa K156A/R161A, NR concentration 90 nM)
# Outline: as §1
# [5] = system: RXRa homodimer (NR concentration 180 nM)
# Outline: as §1
# [6] = system: THRa:RXRa (NR concentration 90 nM, RXRa partner concentration 90 nM)
# Outline: as §1
# [7] = system: THRa homodimer (NR concentration 90 nM)
# Outline: as §1
# [8] = system: VDR homodimer (NR concentration 270 nM)
# Outline: as §1
Sequence,PBM binding z-score [1],PBM binding z-score [2],PBM binding z-score [3],PBM binding z-score [4],PBM binding z-score [5],PBM binding z-score [6],PBM binding z-score [7],PBM binding z-score [8]
GGAACGAGGGCAAGTTGATAGCAGAGTTTGATGG,1.67,1.68,2.25,2.42,0.781,1.3,0.0645,1.9
TCTAGTCGGTCACGGAGGTCACACACGACGGGTA,5.2,5.84,6.47,1.15,5.17,3.94,2.48,3.72
CGTCTAAGGTCAGAGAGGTCAGTGAATGCCGAGT,5.36,6.8,7.77,3.83,6.37,4.66,3.81,5.7
CAAACTAGGTGACAGAGGTCAAAGTCCGTGCGTA,4.61,5.54,4.74,2.18,6.14,4.15,1.75,4.09
CCTACTGGGCCAAAGGTCATTGGTTCCAATGCTC,4.8,5.8,4.77,0.919,6.11,3.37,0.894,2.85
AGATTGAGGTTAAGATCAGGGAAACAGAATACAT,1.42,2.1,1.78,1.36,2.48,2.7,1.12,0.928
GCTAGTTGGTCAGTAAAAGGTCACAGACCGGTCG,5.24,5.64,5.2,0.262,5.7,3.79,1.68,1.13
TAGCCTACGTCAGATCGGGCCAGTATACGCTATA,-0.763,-0.503,-0.517,-0.801,-0.569,0.901,-0.732,-0.727
CCTAGCAGGCCAGGGGCACTCAAGCATTTCGCTT,-0.0718,-0.38,-0.0557,-1.12,-0.341,-0.336,-1.01,-0.769
ATCTCTAGGTAAGACTCAGTTCAGTGGAGAACGC,0.868,0.285,0.403,0.304,0.0842,0.884,0.583,1.57
ATATGTAGGTTACATCCGGGTCGTTCAGGCTATG,1.5,1.78,1.28,1.22,1.54,2.53,1.24,1.82
GCTATTAGTTGAAAGGGCAATCGAATGATTCTCG,1.55,0.91,0.806,0.718,1.12,0.487,-0.359,0.123
TCTAGTTGGTCACGGAGGTCACAGACGACGGGTA,4.64,4.79,4.98,1.02,5.24,3.72,2.35,2.78
GCGACTGGGGCATCAGCAGGTTAGCATAACTTAA,0.258,0.506,0.0514,-0.821,0.0592,0.204,-0.74,-0.612
TCTTGTAGCTCAAAGGTTAAGAAAGCCGAAGCCT,1.26,1.16,0.435,0.364,1.82,1.05,-0.771,-0.151
AGAATGAGGTTATACGTAGATCAGGGGAGAAAGT,0.956,1.78,1.26,2.05,2.14,2.25,0.738,1.45
GCGACTGGGGCATCAGCAGGTTACGATAACTTAA,0.928,0.837,0.545,-0.13,0.313,0.816,-0.273,-0.435
TCGTGTAGATCAACAGGAGGTTAAGAAAGATCGA,0.472,0.729,0.231,-0.0769,0.672,0.819,-0.773,-0.463
TGTCAAAGTTCAAAAGTAACGTAAGTATCCACAC,3.09,5.13,5.21,4.25,4.57,1.86,-0.26,3.51

Sequence,PBM binding z-score [1],PBM binding z-score [2],PBM binding z-score [3],PBM binding z-score [4],PBM binding z-score [5],PBM binding z-score [6],PBM binding z-score [7],PBM binding z-score [8]
CCTACTGGGCCAAAGGTCATTTATTCCAATGCTC,4.42,5.3,4.03,1.55,6.1,3.27,0.735,3.04
ACTCGGAAGACAAAGGTCAGAGCTACGCCAGTGA,4.33,4.5,4.21,0.211,4.56,2.57,0.0345,0.445
ACTAGCAGGTCAAGTTTGGGTCACTCAAACAAAG,4.03,7.23,5.73,2.25,4.85,4.38,1.93,2.13
CAGCCTAGGTCAGGGCCAATATAGGAGGAACGTT,2.42,3.05,3.61,0.0153,1.69,2.07,0.573,0.171
GCTAGTTGGTCAGTAAAAGGTCACATACCGGTCG,5.15,5.2,4.75,0.819,4.95,3.52,1.86,1.74
AGTCAAAGTTCATCTAGGTAACGCAAGATATGCT,3.95,5.4,6.01,4.76,4.57,3.08,0.274,5.06
TCTTGTAGATCAATAGAGGTTGAGAAAGTGCGCT,-0.259,0.00331,-0.196,0.738,0.307,0.629,-0.723,-0.179
ATCTCTAGGTCAAGATAGTTCAGTGAATGCAAAT,3.89,4.63,5.48,1.58,3.14,3.35,1.71,1.73
GATACAGGGTCAAGACCAGAGTACGCGTATTGAT,3.07,4.94,4.7,2.23,5.54,3.33,0.503,2.14
AGAATGAGGTTAAGATCAGTGAAACAGAATACAT,0.841,2.07,1.34,0.64,2.31,2.31,0.766,0.283
ACTAGAAGGCCAAGTTTGGGTCACTCAAACAAAG,2.88,3.27,2.36,0.0906,1.29,3,1.32,0.626
CCTACAGGGCCACGAAAGGTCATTGATTCAGTGA,5.01,5.13,5.03,0.833,5.27,4.25,0.829,2.2
TTACCAAGGGGAGCTGAGGTCGTTGATCCAACTC,0.704,0.0282,-0.439,0.656,0.726,3.71,1.49,1.86
AATACATGGTCACTAGGCCAGAGTAGGTACGAAT,0.707,0.578,1.01,-0.405,0.58,-0.00579,-0.302,0.15
TAGCCTAGGTCATTCAGGGGACAGTATAGAAAGC,3.89,6.43,4.2,2.35,2.9,3.75,1.54,1.66
CAAACTAGGTCACGATAGGTCAAAGTCGAATGAC,4.88,6.44,6.71,2.13,5.99,4.65,2.39,2.02
ACTCGTAGGACAAAGGTCAGAGCTACGCCAGTGA,4.29,5.58,4.82,1.14,5.3,2.92,0.244,0.657
TCGAGTAGCTTACCAATGGGGCATTCAGCTTTCT,-0.454,-0.745,-0.826,0.345,-0.307,-1.44,-0.855,-0.692
TCTATTAGTTGAAGGTCAACCGACGAGTCCGTTT,4.21,4.22,4.39,2.25,4.15,3.13,1.93,3.45

Sequence,PBM binding z-score [1],PBM binding z-score [2],PBM binding z-score [3],PBM binding z-score [4],PBM binding z-score [5],PBM binding z-score [6],PBM binding z-score [7],PBM binding z-score [8]
ACTAGCAGGCCAAGTTTGGGTCGCTCAAACAAAG,0.422,0.182,-0.0192,-0.368,-0.399,0.704,-0.599,-0.503
TCTAGTAGATCAGCAGGTTAAGAAAGCTGGCCAA,-0.0798,-0.00824,-0.453,0.645,0.438,0.0763,-1.15,-0.213
GTGACTGGGGCAAAGCAGGTTACCATAAGGTTGG,1.55,1.43,1.19,-0.205,0.875,3.35,0.631,0.275
CGTCCCAGGTCATAGGAGGTCAGTGAAGACAGAT,4.84,5.47,5.84,2.74,4.75,4.89,3.13,3.59
TCATTTAGGTAAATGCTAGGTGAAAGTCCGATCT,0.541,0.116,0.0576,1.57,0.519,1.69,0.878,0.0956
ATATGTAGGTTACATCCGGGTCATTCGGGCTATG,2.99,3.7,2.26,1.22,3.01,3.69,2.36,3.19
ACAGACAGGTTATGAAGGTAACTCAGGCTATCAT,0.833,0.914,0.793,0.197,0.932,1.51,0.368,0.373
ATCGAAAGGTCGACGACGTGAGTATACACCGTTT,2.21,4.04,3.8,1.3,3.94,1.73,-0.597,0.228
TTACCAAGGTGAAGGTCCTTGATCCCTCTGTAGA,1.32,0.466,0.274,-0.201,0.918,1.95,0.841,-0.203
CCTCCGAGGACAGAAGGTCAGAGCTGTCCGCTTT,3.67,3.52,3.34,0.589,2.37,2.76,1.17,0.494
TCGAGTAGGTTAGTCGTGGCATTCAGCCAACATA,-0.359,-0.49,-0.451,-0.0351,-0.388,-0.461,-1.11,-0.659
CTTCGGAGGACAACAGGAGGTCAGAGCTGCCAGA,3.55,3.73,3.57,0.619,2.19,2.97,1.1,1.45
ATCTCTAGGTAACAAGTTTAGTGAAAGAGAGGAC,0.455,0.384,0.772,0.0199,0.165,0.929,0.836,0.684
AGTCAAGGTTCATCTAGGTAACGTAAGATATGCT,2.09,3.09,2.93,4.77,3.54,3,0.474,5.03
TCTCCTAGGTCAGTTGGTCAGCTAACGAGCTGCC,2.95,3.2,3.85,1.16,1.38,1.79,0.747,0.116
ACAGACAGGTCAGTGAAGGTAACTCAGCTGGACG,2.48,3.33,4.21,0.616,2.23,3.86,-0.151,-0.256
AGAACTAGGGCAATGAGTTGATAGCACGGGTGGC,0.411,0.47,0.889,0.324,0.422,0.157,-0.177,1.02
CGAACTAGGTCGGAACAGGACAGTGAAGGATGAT,0.127,0.399,0.643,-0.112,0.169,1.89,-0.442,-0.102
